Assay results taken from the supplement of paper PMC10646978.
± gives the standard deviation.

Experiments:
Conditions in all cases: modulator concentration 10 µM
[1] = test system: RAW-Dual (murine macrophage reporter line); test: NF-kB reporter (SEAP) activity fold change vs agonist alone; higher = enhanced NF-kB activity
How it was run: (§1)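 RAW-Dual murine macrophage reporter cells were seeded at 50 000 per well in 384-well plates and pre-incubated 1 hour at 37 °C with compound pin-transferred to 10 μM final. After 1 hour, a PRR agonist was added and cells incubated overnight. Supernatant NF-κB (SEAP, QUANTI-Blue, 620 nm absorbance) and IRF (Lucia luciferase, QUANTI-Luc, luminescence) signals were divided by the mean agonist-only control on the same plate to give fold change. Two replicate plates were averaged, with errors by propagation.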

[2] = test system: RAW-Dual (murine macrophage reporter line); test: IRF reporter (Lucia luciferase) activity fold change vs agonist alone; higher = enhanced IRF activity
How it was run: as §1

[3] = test system: RAW-Dual (murine macrophage reporter line); test: viability score (confluency relative to resting cells, overnight) (fraction); higher = more viable, active = viable (0.7 or more)
How it was run: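 Overnight exposure to 10 μM final compound was carried out on RAW-Dual macrophages in 384-well plates. IncuCyte software generated two confluency masks over all wells imaged with IncuCyte. The viability score gives confluency in relation to resting cells. A compound met the cutoff if each mask exceeded 70% of resting cells.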

[4] = agonist: CpG ODN 1826 0.5 ug/mL

| SMILES | NF-kB reporter [1, 4] | NF-kB reporter ([1]; agonist: LPS 0.1 ug/mL) | NF-kB reporter ([1]; agonist: MPLA […]) | IRF reporter ([2]; agonist: 3'3'-cGAMP 10 ug/mL) | IRF reporter ([2]; agonist: LPS 0.1 ug/mL) | IRF reporter ([2]; agonist: MPLA […]) | viability score [3] |
| --- | --- | --- | --- | --- | --- | --- | --- |
| CC(=O)Oc1cc2c(s1)CCN(C(C(=O)C1CC1)c1ccccc1F)C2.Cl (centres undefined) | 0.767 ± 0.1 | 0.727 ± 0.11 | 0.77 ± 0.043 | 0.779 ± 0.073 | 1.01 ± 0.088 | 0.998 ± 0.12 | 0.983 (active) |
| CC1(C)CC(=O)C2=C(C1)OC(N)=C(C#N)C21CCCCC1 | 1.01 ± 0.18 | 0.866 ± 0.07 | 0.895 ± 0.14 | 0.867 ± 0.024 | 1.13 ± 0.15 | 1.18 ± 0.14 | 1 (active) |
| Cc1cccc2sc(NNC(=O)c3ccc(S(=O)(=O)N4CCc5ccccc5C4)cc3)nc12 | 0.923 ± 0.093 | 0.973 ± 0.063 | 0.93 ± 0.079 | 0.929 ± 0.067 | 1.2 ± 0.2 | 0.93 ± 0.11 | 0.995 (active) |
| O=[N+]([O-])c1ccc(CSc2nc3ccccc3[nH]2)cc1 | 0.971 ± 0.076 | 0.87 ± 0.048 | 1.01 ± 0.024 | 0.834 ± 0.048 | 1.02 ± 0.13 | 1.12 ± 0.11 | 0.995 (active) |
| CCC1(O)C(=O)OCc2c1cc1n(c2=O)Cc2cc3cc(O)ccc3nc2-1 (centres undefined) | 2.02 ± 0.62 | 1.28 ± 0.11 | 2.19 ± 0.4 | 2.67 ± 0.16 | 2.12 ± 0.24 | 1.89 ± 0.32 | 0.851 (active) |
| Cc1cc2c(s1)Nc1ccccc1N=C2N1CCN(C)CC1 | 0.278 ± 0.057 | 1.03 ± 0.36 | 0.929 ± 0.056 | 0.819 ± 0.049 | 1.16 ± 0.37 | 0.974 ± 0.075 | 1 (active) |
| COC(=O)c1ccccc1NC(=O)CCc1ccc(Oc2cc([N+](=O)[O-])cc([N+](=O)[O-])c2)cc1 | 1.22 ± 0.11 | 1.08 ± 0.079 | 1.13 ± 0.072 | 0.431 ± 0.054 | 1.03 ± 0.17 | 0.766 ± 0.17 | 1.01 (active) |
| CN1CCN(C2=C(Cl)C(=O)N(c3cccc(Cl)c3)C2=O)CC1 | 1.09 ± 0.079 | 0.914 ± 0.099 | 1.01 ± 0.03 | 0.465 ± 0.022 | 0.972 ± 0.053 | 0.974 ± 0.096 | 0.993 (active) |
| Cl.NCCCC(N)(C(=O)O)C(F)F.O (centres undefined) | 1.06 ± 0.25 | 1.09 ± 0.065 | 1.2 ± 0.18 | 0.922 ± 0.035 | 1.3 ± 0.15 | 1.19 ± 0.15 | 0.994 (active) |
| COC(CNS(=O)(=O)Cc1ccccc1)c1ccc(Cl)s1 (centres undefined) | 0.959 ± 0.056 | 1.02 ± 0.084 | 0.922 ± 0.052 | 1.24 ± 0.1 | 1.12 ± 0.071 | 1.16 ± 0.35 | 0.639 (inactive) |
| CCCC1CCC(c2ccc(C(=O)NNC(=O)c3ccc(C4CCC(CCC)CC4)cc3)cc2)CC1 (centres undefined) | 0.984 ± 0.059 | 1.01 ± 0.07 | 0.936 ± 0.059 | 0.898 ± 0.035 | 1.43 ± 0.11 | 1.13 ± 0.21 | 1.01 (active) |
| COC(=O)c1cc(Br)ccc1NC(=O)c1ccccc1 | 1.07 ± 0.17 | 1.02 ± 0.17 | 1.03 ± 0.18 | 1.12 ± 0.045 | 1.24 ± 0.18 | 1.19 ± 0.21 | 0.99 (active) |
| Cc1nc(-c2ccc(S(=O)(=O)NC3CCc4nc(N(C)C)ncc4C3)cc2)co1 (centres undefined) | 0.877 ± 0.065 | 1.21 ± 0.1 | 1.05 ± 0.053 | 1.14 ± 0.074 | 1.21 ± 0.091 | 1.35 ± 0.27 | 0.919 (active) |
| CCN(CCO)CCCOc1ccc2c(Nc3cc(CC(=O)Nc4cccc(F)c4)n[nH]3)ncnc2c1 | 0.703 ± 0.17 | 0.902 ± 0.23 | 0.893 ± 0.098 | 0.982 ± 0.03 | 1.25 ± 0.25 | 1.18 ± 0.12 | 0.951 (active) |
| Cc1ccc(OCC(=O)NN=Cc2cc(Br)cc(Br)c2O)c([N+](=O)[O-])c1 | 0.928 ± 0.071 | 0.908 ± 0.11 | 1.08 ± 0.17 | 1.01 ± 0.073 | 1.33 ± 0.26 | 1.47 ± 0.33 | 1.02 (active) |
| CN(C)c1ccc(C=C(C#N)c2nc(-c3cc4ccccc4oc3=O)cs2)cc1 | 0.972 ± 0.057 | 1.04 ± 0.13 | 0.955 ± 0.079 | 0.86 ± 0.03 | 1.36 ± 0.091 | 1.15 ± 0.24 | 1.01 (active) |
| O=C(CCCn1c(=O)[nH]c2ccc(Br)cc2c1=O)NCC1CCCO1 (centres undefined) | 0.965 ± 0.081 | 1.05 ± 0.099 | 0.931 ± 0.043 | 0.957 ± 0.057 | 1.04 ± 0.063 | 0.94 ± 0.25 | 1.02 (active) |
| O=C1CCCc2nn(-c3ccccc3)nc21 | 1.02 ± 0.086 | 1.05 ± 0.14 | 1.09 ± 0.12 | 1 ± 0.049 | 1.17 ± 0.14 | 1.21 ± 0.19 | 1.03 (active) |
| O=S(=O)(N=Cc1c(O)ccc2ccccc12)c1cccs1 | 1.05 ± 0.23 | 1 ± 0.079 | 0.876 ± 0.12 | 0.74 ± 0.022 | 0.988 ± 0.15 | 0.992 ± 0.2 | 0.999 (active) |
| Cc1ccc(C(CNC(=O)NC2CCCC2)OCCO)cc1 (centres undefined) | 0.622 ± 0.072 | 1.08 ± 0.1 | 0.808 ± 0.047 | 0.944 ± 0.075 | 1.07 ± 0.1 | 1.1 ± 0.27 | 1.01 (active) |
| COc1cc(NC(=O)COc2cc(C)c(Cl)c(C)c2)cc(OC)c1 | 1.02 ± 0.18 | 0.954 ± 0.078 | 0.854 ± 0.098 | 0.93 ± 0.025 | 1.06 ± 0.12 | 1.04 ± 0.12 | 1 (active) |
| OCCOCCN1CCN(C(c2ccccc2)c2ccc(Cl)cc2)CC1 (centres undefined) [Prestw-133] | 1.07 ± 0.083 | 0.934 ± 0.071 | 1.07 ± 0.11 | 0.763 ± 0.024 | 1 ± 0.14 | 1.01 ± 0.21 | 1.04 (active) |
| CC(C)(C)NCC(O)COc1cccc2c1CCC(=O)N2.Cl (centres undefined) | 1.14 ± 0.17 | 1.12 ± 0.25 | 1.03 ± 0.12 | 0.941 ± 0.037 | 1.33 ± 0.26 | 1.03 ± 0.19 | 0.995 (active) |
| O=C(O)c1cc(Nc2ccnc3cc(Cl)ccc23)ccc1O | 1.04 ± 0.082 | 1.02 ± 0.088 | 0.932 ± 0.044 | 0.963 ± 0.05 | 1.02 ± 0.056 | 0.96 ± 0.18 | 1 (active) |
| O=C(C=Cc1ccco1)Nc1ccc(C(=O)O)cc1NC(=O)C=Cc1ccco1 | 0.691 ± 0.069 | 1.11 ± 0.061 | 0.932 ± 0.056 | 0.884 ± 0.028 | 1.27 ± 0.19 | 0.976 ± 0.27 | 1.02 (active) |
| Cc1cc(C)nc(SCCCCSc2nc(C)cc(C)n2)n1 | 1.03 ± 0.062 | 0.975 ± 0.14 | 0.944 ± 0.025 | 1.13 ± 0.14 | 0.979 ± 0.11 | 0.909 ± 0.21 | 0.996 (active) |
| CC(=O)Nc1ccc(S(=O)(=O)N2CCCc3ccccc32)cc1 | 1.15 ± 0.092 | 0.888 ± 0.081 | 1.09 ± 0.1 | 1.13 ± 0.043 | 1.27 ± 0.24 | 1.54 ± 0.32 | 0.984 (active) |
